Assay outcomes (PubChem BioAssay)
MEP2 TOR yeast = alters MEP2-GFP fluorescence in TOR pathway yeast screen; GFP response vs DMSO, % at 10 µM; 0.51% of 330,000 active; S. cerevisiae MEP2-GFP strain, flow cytometry GFP, 3 h; 100% = DMSO control level;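 active = GFP response versus DMSO above a set limit, roughly screen mean plus 3 SD, cut at about 180% in these data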;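 also: median GFP fluorescence of the barcode-gated MEP2-GFP cells per well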
AGP1-GFP MLPCN = alters AGP1-GFP fluorescence in TOR pathway yeast screen | S. cerevisiae AGP1-GFP multiplex flow cytometry, 3 h; GFP as percent of DMSO wells | GFP response vs DMSO, % at 10 µM | 0.02% of 320,000 active;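 active = GFP response relative to DMSO above a set limit, near screen average plus 3 SD, cut at about 150% in these data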;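 also: median GFP channel fluorescence of the gated AGP1 strain per well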
RPL19A TOR yeast = yeast TOR pathway RPL19A-GFP modulation; S. cerevisiae RPL19A-GFP strain, flow cytometry, 3 h; stronger effect = lower value; percent response vs DMSO, % at 10 µM; 0.3% of 330,000 active; AID 2025;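 active = percent response vs DMSO below 50%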;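 also: median channel GFP fluorescence of the barcoded RPL19A-GFP strain; ratio of sample median GFP to plate DMSO average so 100% = DMSO; lower means less RPL19A-GFP as with rapamycin TOR inhibition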
CIT2-GFP yeast = alters CIT2-GFP fluorescence in TOR pathway yeast screen. S. cerevisiae CIT2-GFP strain, flow cytometry, 3 h; 100 means same as DMSO wells. GFP response vs DMSO, % at 10 µM. 0.065% of 320,000 active. AID 2029;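 active = GFP response relative to DMSO above a set limit, near the screen mean plus 3 SD, cut at about 150% in these data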;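 also: ratio of well median GFP fluorescence to mean of DMSO wells on the plate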
LAP4 TOR yeast = alters LAP4-GFP fluorescence in TOR pathway yeast screen | GFP response vs DMSO, % at 10 µM | S. cerevisiae LAP4-GFP multiplex, flow cytometry GFP, 3 h; median GFP as percent of DMSO wells | 0.34% of 320,000 active;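 active = GFP response vs DMSO above a set limit, about the screen mean plus 3 SD, cut at about 150% in these data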
LAP4-GFP pick2 = second confirmation of modulators of TOR reporter LAP4-GFP in yeast | shares compounds with LAP4 TOR yeast | S. cerevisiae LAP4-GFP strain, flow cytometry GFP, 3 h | AID 2621 | 20% of 590 active | GFP response vs DMSO, % at 10 µM;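 active = GFP signal as percent of the solvent control above about 150%, meaning raised reporter expression, limit read from the data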;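 also: ratio of well median GFP fluorescence to plate DMSO mean so 100% = DMSO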
MEP2 cherry2 = second confirmation of modulators of TOR reporter MEP2-GFP in yeast | 10% of 590 active | shares compounds with LAP4 TOR yeast | AID 2622 | GFP response vs DMSO, % at 10 µM | S. cerevisiae MEP2-GFP strain, flow cytometry GFP, 3 h;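 active = GFP signal above 150% of the solvent control wells, that is a rise of more than half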;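 also: median channel GFP fluorescence of all gated yeast cells per well; ratio of median GFP to plate DMSO average so 100% = DMSO level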
RPL19A-GFP pick2 = second confirmation of modulators of TOR reporter RPL19A-GFP in yeast; shares compounds with LAP4 TOR yeast; S. cerevisiae RPL19A-GFP strain, flow cytometry GFP, 3 h; stronger effect = lower value; 100% means same as DMSO wells; GFP response vs DMSO, % at 10 µM; 3% of 590 active; AID 2623;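 active = under 65% GFP response relative to DMSO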;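 also: median GFP channel fluorescence per well over the all cells gate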
CIT2 GFP CP2 = second confirmation of modulators of TOR reporter CIT2-GFP in yeast; S. cerevisiae CIT2-GFP strain, flow cytometry GFP, 3 h; DMSO control wells read 100%; 8% of 590 active; GFP response vs DMSO, % at 10 µM; shares compounds with LAP4 TOR yeast;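 active = GFP response vs DMSO above about 150%, limit read from the data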;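 also: median green fluorescence per well over all gated yeast cells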
AGP1-GFP pick2 = yeast AGP1-GFP TOR reporter modulation, second cherry pick | percent response vs DMSO, % at 10 µM | 590 tested, under 10 active | shares compounds with LAP4 TOR yeast | S. cerevisiae AGP1-GFP strain, flow cytometry GFP, 3 h;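 active = over 150 percent of DMSO response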;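 also: median GFP channel fluorescence over all cells without mother daughter split; sample median GFP divided by mean DMSO control so 100% equals DMSO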
Yeast autofluor = yeast s288c autofluorescence artifact, counter-screen | fluorescence change (kMESF span) at 33 µM | S. cerevisiae s288c, 520 nm autofluorescence, flow cytometry, 3 h; stronger effect = higher value; zero means same as solvent-only cells | shares compounds with LAP4 TOR yeast | AID 2757 | 610 tested, under 10 active;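 active = fluorescence span over the dose series, or activity score, above about 33, limit read from the data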
Yeast autofl DR = yeast s288c autofluorescence artifact in dose response | shares compounds with LAP4 TOR yeast | S. cerevisiae s288c parental, compound autofluorescence, flow cytometry, 3 h | fluorescence change (span) at 33 µM | 110 tested, under 10 active;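 active = fluorescence change span, or the activity score built from it, above 25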
TORC1 bypass = stops wildtype yeast growth while TORC1 bypass cells still grow. 120 tested, under 10 active. shares compounds with LAP4 TOR yeast. AID 504456. S. cerevisiae BY4741 spot growth rating, 48-72 h; stronger effect = lower value. growth rating (0-3) at 30 µM;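 active = growth rating at most 1 for wild type yeast while the TORC1 bypass strain still grows fully, rated 3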
* = called active by the depositor; x = not tested or not shown; + = active, no number; [ ] = remark or other dose. Hits are enriched below; roughly 0.93% of the tested compounds scored in any of these assays.

SMILES	MEP2 TOR yeast	AGP1-GFP MLPCN	RPL19A TOR yeast	CIT2-GFP yeast	LAP4 TOR yeast	Yeast autofluor	others
O=C(COc1ccccc1)NNC(=S)NC(=O)c1ccc(Cl)cc1Cl	119	98	109	92	219*	1.4	LAP4-GFP pick2=260*;MEP2 cherry2=185*;RPL19A-GFP pick2=83;CIT2 GFP CP2=122;AGP1-GFP pick2=117
COC(=O)c1ccc(CSc2nc3c(c(=O)n2-c2ccc(C)cc2)SCC3)o1	101	103	80	96	172*	x	LAP4-GFP pick2=91;MEP2 cherry2=89;RPL19A-GFP pick2=99;CIT2 GFP CP2=99;AGP1-GFP pick2=96
Nc1nc(NCc2ccccc2)nc(Nc2cccc(F)c2)c1[N+](=O)[O-]	86	85	88	92	82	x	Yeast autofl DR=0.1;TORC1 bypass=3
CC1=NN(c2nc3ccccc3[nH]2)C(=O)C1Cc1ccccc1 (stereo not given)	97	57	58	69	87	x	LAP4-GFP pick2=123;MEP2 cherry2=141;RPL19A-GFP pick2=76;CIT2 GFP CP2=85;AGP1-GFP pick2=75
C#CCOCCOCCOCCNc1nc(N2CCN(C(=O)CCCCCCCCCCNC(=O)[C@@H](CCSC)n3cc(CCO)nn3)CC2)nc(N2CCN(C(=O)CCCCCCCCCCNC(=O)[C@H](CCCN=C(N)N)n3cc(C[C@@H](C)CC)nn3)CC2)n1	93	82	83	85	152*	x	LAP4-GFP pick2=119;MEP2 cherry2=140;RPL19A-GFP pick2=96;CIT2 GFP CP2=117;AGP1-GFP pick2=108
CC(C)(C)n1nc(-c2ccc(F)cc2)c2c(N)ncnc21	105	92	48*	51	178*	-0.4	LAP4-GFP pick2=137;MEP2 cherry2=136;RPL19A-GFP pick2=48*;CIT2 GFP CP2=61;AGP1-GFP pick2=86;Yeast autofl DR=0.29;TORC1 bypass=3
Cc1ccc(S(=O)(=O)N2CCC(=O)N(CCOCc3ccc(F)cc3)CC2)cc1	88	75	91	68	119	x
COc1ccc(N(CC(=O)N2CCCCCC2)S(=O)(=O)c2ccc(OC)c(OC)c2)cc1	98	102	103	106	90	x
CSc1nnc2c3cc(F)ccc3n(C)c2n1	102	67	64	79	87	0.51	LAP4-GFP pick2=99;MEP2 cherry2=98;RPL19A-GFP pick2=57*;CIT2 GFP CP2=96;AGP1-GFP pick2=61;Yeast autofl DR=0.22;TORC1 bypass=3
COc1ccc(C(C(N)=O)c2ncc(C(F)(F)F)cc2Cl)cc1 (stereo not given)	106	102	104	105	91	x
O=C(C#Cc1cccc([N+](=O)[O-])c1)c1ccccc1	103	93	88	82	171*	0.71
C=CCOc1ccc(/C=C/C(=O)OCC(=O)NCCCc2ccccc2)cc1	114	103	97	95	101	x
O=C1N(c2ccccc2C(F)(F)F)O[C@]1(c1ccccc1)C1CCCC1	91	91	99	103	90	-0.1	LAP4-GFP pick2=111;MEP2 cherry2=113;RPL19A-GFP pick2=101;CIT2 GFP CP2=107;AGP1-GFP pick2=106
O=[N+]([O-])c1c(Nc2ccccn2)cc(Cl)c2nonc12	951*	134	162	456*	674*	37*
CC(C)[C@@]1(c2ccccc2)ON(c2ccccc2C(F)(F)F)C1=O	94	100	99	105	110	-0.2	LAP4-GFP pick2=105;MEP2 cherry2=96;RPL19A-GFP pick2=102;CIT2 GFP CP2=104;AGP1-GFP pick2=97
CN(Cc1ccccc1C#N)S(=O)(=O)c1cccs1	106	101	110	103	99	x
CC(=O)Oc1ccc(N2C(=O)C3C4C=CC(O4)C3C2=O)cc1 (stereo not given)	98	100	98	100	118	0.1
CCc1ccc(NC(=O)Cn2cccc2)cc1	105	102	105	101	98	x
CCOC(=O)c1cc(-c2ccc(/C=C3/C(=O)NC(=O)C(C#N)=C3C)o2)ccc1Cl	108	64	67	87	151*	1.2
Nc1cc(Oc2cccc(Cl)c2)nc(NCc2ccccc2)n1	x	x	x	x	x	x	Yeast autofl DR=0;TORC1 bypass=0
Cc1ccc(/C=C2\SC(=S)N(CC3CCCO3)C2=O)o1 (stereo not given)	108	108	102	113	171*	0.31
O=c1cc(CSc2ccc(Cl)cc2)nc(-c2ccccn2)[nH]1	87	74	83	88	211*	-0.3	LAP4-GFP pick2=264*;MEP2 cherry2=169*;RPL19A-GFP pick2=86;CIT2 GFP CP2=121;AGP1-GFP pick2=107;Yeast autofl DR=0.59;TORC1 bypass=0
C[C@H](CO)N1C[C@H](C)[C@@H](CN(C)C(=O)Nc2ccc3c(c2)OCO3)Oc2ccc(NC(=O)NC3CCCCC3)cc2C1=O	96	99	94	104	97	x
COC(=O)CC1C(=O)NCCN1C(=O)CSc1nc2cc(Cl)ccc2o1 (stereo not given)	98	93	93	90	98	x
O=C1N(c2ccccc2C(F)(F)F)OC1(Cc1ccccc1)c1ccccc1 (stereo not given)	99	97	96	101	94	0	LAP4-GFP pick2=112;MEP2 cherry2=106;RPL19A-GFP pick2=109;CIT2 GFP CP2=112;AGP1-GFP pick2=103
CCN1C(=O)/C(=C\C(=O)c2cccs2)c2cc(Br)ccc21	98	91	100	78	196*	1.6
O=C(O)c1ccccc1SC1CC(=O)N(c2ccc3c(c2)OCO3)C1=O (stereo not given)	89	101	100	85	151*	0
O=c1/c(=C/c2cccc3ccccc23)sc2ncnn12	91	81	106	107	155*	0.81	Yeast autofl DR=0.49;TORC1 bypass=3
